Read-out in assay [1]: Thrombomodulin, THBD (gene 7056)
Description: BSK_CASM3C_Thrombomodulin: BioMAP Diversity Plus: CASM3C Assay for Thrombomodulin Biomarker Activity (AID 2283051).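 Note: thrombomodulin protein level measured by ELISA 24 h after dosing.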 Conditions: primary human coronary artery smooth muscle cells; actives raise or lower the signal.

Read-out in assay [2]: Tissue Factor, F3 (gene 2152)
The experiment in a line: BSK_CASM3C_TissueFactor: BioMAP Diversity Plus: CASM3C Assay for Tissue Factor Biomarker Activity (AID 2283052).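 Note: cell surface tissue factor protein level read by ELISA.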 Conditions: primary human coronary artery smooth muscle cells; actives raise or lower the signal.

Read-out in assay [3]: Interferon-gamma inducible Protein 10 (IP10), CXCL10 (gene 3627)
The experiment in a line: BSK_hDFCGF_IP10: BioMAP Diversity Plus: hDFCGF Assay for Interferon-gamma inducible Protein 10 (IP10) Biomarker Activity (AID 2283053). Conditions: primary human foreskin fibroblasts; actives raise or lower the signal. The method, boiled down: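 Chemical-treated human skin fibroblasts (primary) were sampled at 24 h for IP-10 by ELISA. Both increases and decreases relative to DMSO were scored.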

Read-out in assay [4]: Urokinase-type plasminogen activator receptor (uPAR), PLAUR (gene 5329)
The experiment in a line: BSK_CASM3C_uPAR: BioMAP Diversity Plus: CASM3C Assay for Urokinase-type plasminogen activator receptor (uPAR) Biomarker Activity (AID 2283054).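 Note: cell-surface uPAR protein level quantified by ELISA.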 Conditions: primary human coronary artery smooth muscle cells; actives raise or lower the signal.

Read-out in assay [5]: Vascular cell adhesion molecule 1 (VCAM1), VCAM1 (gene 7412)
Description: BSK_CASM3C_VCAM1: BioMAP Diversity Plus: CASM3C Assay for Vascular cell adhesion molecule 1 (VCAM1) Biomarker Activity (AID 2283055).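 Note: VCAM-1 protein level quantified by ELISA on the cells.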 Conditions: primary human coronary artery smooth muscle cells; actives raise or lower the signal.

Read-out in assay [6]: Collagen III, COL3A1 (gene 1281)
The experiment in a line: BSK_hDFCGF_CollagenIII: BioMAP Diversity Plus: hDFCGF Assay for Collagen III Biomarker Activity (AID 2283056). Conditions: primary human foreskin fibroblasts; actives raise or lower the signal. Summed up:
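Human foreskin primary fibroblasts were exposed to test chemicals for 24 h, after which collagen III was quantified by ELISA. Activity was fitted bidirectionally against DMSO as negative control and baseline.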

Read-out in assay [7]: Epidermal growth factor receptor (EGFR), EGFR (gene 1956)
The experiment in a line: BSK_hDFCGF_EGFR: BioMAP Diversity Plus: hDFCGF Assay for Epidermal growth factor receptor (EGFR) Biomarker Activity (AID 2283057). Conditions: primary human foreskin fibroblasts; actives raise or lower the signal. Summed up:
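Cell-based multiplexed assay in primary human foreskin fibroblasts. EGFR is read by ELISA 24 h after treatment and compared with DMSO controls.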

Read-out in assay [8]: Interleukin-8 (IL8), CXCL8 (gene 3576)
Description: BSK_hDFCGF_IL8: BioMAP Diversity Plus: hDFCGF Assay for Interleukin-8 (IL8) Biomarker Activity (AID 2283058). Conditions: primary human foreskin fibroblasts; actives raise or lower the signal. The method, boiled down: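 hDFCGF human dermal fibroblasts; 24 h chemical exposure; IL-8 by ELISA; bidirectional curve fit vs DMSO baseline; gain or loss of signal scored.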

Assay [9] in a line: BSK_hDFCGF_Proliferation: Cell Proliferation Assessment in the BioMAP Diversity Plus: hDFCGF Assay (AID 2283059).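 Note: curves fitted for both rise and fall of signal versus DMSO baseline.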 Conditions: primary human foreskin fibroblasts. The method, boiled down: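 This proliferation readout used SRB total-protein staining of human foreskin fibroblasts […], normalized to DMSO with bidirectional curve fitting.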
Read-out in assay [10]: Macrophage colony-stimulating factor (MCSF), CSF1 (gene 1435)
Description: BSK_hDFCGF_MCSF: BioMAP Diversity Plus: hDFCGF Assay for Macrophage colony-stimulating factor (MCSF) Biomarker Activity (AID 2283060). Conditions: primary human foreskin fibroblasts; actives raise or lower the signal. The method, boiled down: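 Human foreskin primary fibroblasts were treated with test chemical for 24 h, and M-CSF was then measured by ELISA. Data were fitted bidirectionally against DMSO as the negative control and activity baseline.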

The nature of assay [11]: BSK_hDFCGF_SRB: Viability Assessment in the BioMAP Diversity Plus: hDFCGF Assay (AID 2283061).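 Note: cells exposed to compound for 24 h before the read.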 Conditions: primary human foreskin fibroblasts. The method, boiled down:
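Human foreskin primary fibroblasts were treated with compound and assessed 24 h after dosing. Total protein was measured by sulforhodamine B staining (0.1% SRB after 10% TCA fixation, 560 nm read) as a cytotoxicity marker, with bidirectional fitting against DMSO baseline.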

Read-out in assay [12]: TIMP metallopeptidase inhibitor 1 (TIMP1), TIMP1 (gene 7076)
Description: BSK_hDFCGF_TIMP1: BioMAP Diversity Plus: hDFCGF Assay for TIMP metallopeptidase inhibitor 1 (TIMP1) Biomarker Activity (AID 2283062). Conditions: primary human foreskin fibroblasts; actives raise or lower the signal. The method, boiled down:
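Primary human foreskin fibroblasts in the hDFCGF system were dosed with compound for 24 h, then TIMP-1 was measured by ELISA. Activity was fitted bidirectionally relative to DMSO control; parallel SRB staining assessed cytotoxicity.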

Read-out in assay [13]: Monokine induced gamma interferon (MIG), CXCL9 (gene 4283)
The experiment in a line: BSK_hDFCGF_MIG: BioMAP Diversity Plus: hDFCGF Assay for Monokine induced gamma interferon (MIG) Biomarker Activity (AID 2283063). Conditions: primary human foreskin fibroblasts; actives raise or lower the signal. Summed up: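 ELISA read-out of MIG from primary human dermal fibroblasts 24 h post-dosing. Gain or loss of signal fitted bidirectionally, DMSO as baseline.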

Read-out in assay [14]: Matrix Metallopeptidase 1 (MMP1), MMP1 (gene 4312)
Description: BSK_hDFCGF_MMP1: BioMAP Diversity Plus: hDFCGF Assay for Matrix Metallopeptidase 1 (MMP1) Biomarker Activity (AID 2283064). Conditions: primary human foreskin fibroblasts; actives raise or lower the signal. Summed up:
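Human foreskin fibroblasts exposed to chemical for 24 h; MMP1 detected by ELISA, with DMSO as baseline for bidirectional fitting.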

Read-out in assay [15]: Vascular cell adhesion molecule 1 (VCAM1), VCAM1 (gene 7412)
Description: BSK_hDFCGF_VCAM1: BioMAP Diversity Plus: hDFCGF Assay for Vascular cell adhesion molecule 1 (VCAM1) Biomarker Activity (AID 2283065).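 For AC50: VCAM-1 protein level quantified by ELISA after 24 h chemical exposure.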 Conditions: primary human foreskin fibroblasts; actives raise or lower the signal. Summed up:
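Primary human foreskin fibroblasts (hDFCGF system) were dosed with chemical and VCAM-1 was measured by ELISA 24 h later. Bidirectional curve fitting used DMSO as negative control and activity baseline.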

Read-out in assay [16]: Plasminogen activator inhibitor-1 (PAI1), SERPINE1 (gene 5054)
Description: BSK_hDFCGF_PAI1: BioMAP Diversity Plus: hDFCGF Assay for Plasminogen activator inhibitor-1 (PAI1) Biomarker Activity (AID 2283066). Conditions: primary human foreskin fibroblasts; actives raise or lower the signal. The method, boiled down:
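Human skin fibroblast cultures receive chemical for 24 h before PAI-1 is measured by ELISA; signal changes are fitted bidirectionally against DMSO-treated wells.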

Read-out in assay [17]: Intercellular Adhesion Molecule 1 (ICAM1), ICAM1 (gene 3383)
Description: BSK_KF3CT_ICAM1: BioMAP Diversity Plus: KF3CT Assay for Intercellular Adhesion Molecule 1 (ICAM1) Biomarker Activity (AID 2283067). Conditions: primary human keratinocytes with fibroblasts; actives raise or lower the signal. Summed up:
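Human keratinocyte plus foreskin fibroblast primary co-culture was exposed to chemical for 24 h. ICAM-1 was then quantified by ELISA, and the data were fit bidirectionally against DMSO as the negative control and baseline.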

Read-out in assay [18]: Interferon-gamma inducible Protein 10 (IP10), CXCL10 (gene 3627)
Description: BSK_KF3CT_IP10: BioMAP Diversity Plus: KF3CT Assay for Interferon-gamma inducible Protein 10 (IP10) Biomarker Activity (AID 2283068). Conditions: primary human keratinocytes with fibroblasts; actives raise or lower the signal. The method, boiled down: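 Signal is secreted/surface IP-10 by ELISA in a human primary skin co-culture of keratinocytes and foreskin fibroblasts, taken 24 h post-dosing; DMSO served as negative control.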

Assay [19] in a line: BSK_KF3CT_SRB: Viability Assessment in the BioMAP Diversity Plus: KF3CT Assay (AID 2283069).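 Note: fitted for both signal gain and loss against DMSO baseline.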 Conditions: primary human keratinocytes with fibroblasts. The method, boiled down: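 Overt cytotoxicity is assessed as total protein by sulforhodamine B staining in parallel human skin co-cultures at 24 h after dosing. DMSO serves as negative control and baseline.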
Read-out in assay [20]: Interleukin-1 alpha (IL1a), IL1A (gene 3552)
The experiment in a line: BSK_KF3CT_IL1a: BioMAP Diversity Plus: KF3CT Assay for Interleukin-1 alpha (IL1a) Biomarker Activity (AID 2283070). Conditions: primary human keratinocytes with fibroblasts; actives raise or lower the signal. The method, boiled down: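 Readout is IL-1a level by ELISA, compared bidirectionally with DMSO as baseline. Cells: human keratinocytes co-cultured with foreskin fibroblasts, harvested 24 h post-dose.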

The values below come from PubChem BioAssay (EPA / NIEHS).

“And” between values parts separate entries of the source, which are not always exact repeats. Identical values can stand only once. Some compounds were tested as several samples or in several runs, with calls that do not always agree. The source made the active and inactive calls. Rule for the calls: active = hit-call score of the fitted dose curve at least 0.9, where 1 is the maximum; inactive = score below 0.9.

Consider `Cc1ccc(C(=O)c2ccccc2)cc1`, for which the outcome in assay [1], in [2], in assay [4], in assay [5], in assay [7] and in assay [8] was inactive. For the same molecule, the outcome in assay [11], in assay [17], in [18] and in [19] was inactive. In addition, the AC50 (commonly the concentration at which the activity in the assay is half-maximal) in [3] is 33100 nM (active); in [6] it was 33.8 µM (active); in [9] it was 32.4 µM (active); in [10] it was 29300 nM (active); in assay [12], 31400 nM (active); in [13], 29500 nM (active). In addition, the AC50 was 30700 nM (active) in assay [14], 30500 nM (active) in assay [15], 20 µM (active) in [16] and 20000 nM (active) in assay [20].
Consider `O=P(O)(O)CCC(F)(F)C(F)(F)C(F)(F)C(F)(F)C(F)(F)C(F)(F)C(F)(F)C(F)(F)F`, for which the outcome in assay [1], in assay [2], in [3], in assay [4], in [5] and in [8] was inactive. Besides, the result in [10], in [11], in assay [12], in assay [13], in assay [14] and in assay [15] was inactive. Also, the outcome in assay [17], in assay [18], in assay [19] and in [20] was inactive. The AC50 in [6] was 11.7 µM (active) and 9.02 µM (active); in assay [9], 39.9 µM (active) and 49.4 µM (active); in assay [13] it was 615 nM (active); in assay [16], 29.5 µM (active) and 18.4 µM (active).
With `CN(C)c1ccc(C(=C2C=CC(=[N+](C)C)C=C2)c2ccccc2)cc1`, the AC50 in assay [1] is 758 nM (active); in [2], 19.5 nM (active); in assay [3], 13.8 nM (active); in [4] it was 46.1 nM (active); in assay [5], 554 nM (active); in assay [6], 1.23 µM (active). The AC50 in [8] was 2670 nM (active); in assay [9], 0.0173 µM (active); in [10], 31.9 nM (active); in [11], 8.2 nM (active); in [12], 8.2 nM (active); in assay [13] it was 50.9 nM (active). In addition, the AC50 in assay [14] is 765 nM (active); in assay [15] it was 13.4 nM (active); in assay [16], 0.0185 µM (active); in [17], 516 nM (active); in assay [18] it was 390 nM (active); in [19] it was 318 nM (active). Also, in assay [20], the AC50 is 359 nM (active). In addition, the result in [7] was inactive.
Take `CCCCCCCCCCCCCCC`: the result in [1], in assay [2], in [3], in assay [4], in [5] and in assay [6] was inactive. Further, the outcome in assay [7], in [8], in assay [9], in [10], in assay [11] and in [12] was inactive. In addition, the result in assay [13], in assay [14], in assay [15], in assay [16], in [17] and in assay [18] was inactive. The result in assay [19] and in assay [20] was inactive.
On to `O=C(NCc1ncc(C(F)(F)F)cc1Cl)c1c(Cl)cccc1Cl`, for which the result in assay [1], in assay [2], in [3], in assay [4], in [5] and in assay [6] was inactive. Moreover, the outcome in assay [7], in assay [8], in [9], in assay [10], in assay [11] and in assay [12] was inactive. Further, the result in [13], in [14], in [15], in [16], in assay [17] and in [18] was inactive. Besides, the outcome in [19] and in assay [20] was inactive.
